Assay results published in PubChem BioAssay (NCI).
This is part of a sample that, as a whole, favours compounds with a hit. Of some 83,000 tested, about 20% had one in any assay.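 Treatment: one concentration, 48 hours, 96-well format. Scoring: percent growth, with anything below 10 considered active.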 Values without a mark were called inactive. Activity calls are given as the source filed them.

Experiments:
Experiment in all cases: NCI-60 one-dose screen, 48 h (100 = growth as untreated, 0 = no growth, -100 = all killed)
Conditions in all cases: 10 µM
NCI-H23 lung = system: NCI-H23 lung
NCI-H226 lung = system: NCI-H226 lung
NCI-H322M lung = system: NCI-H322M lung
HOP-62 NSCLC = system: HOP-62 NSCLC
NCI-H460 lung = system: NCI-H460 lung
NCI-H522 lung = system: NCI-H522 lung
A549/ATCC NSCLC = system: A549/ATCC NSCLC
786-0 renal = system: 786-0 renal
COLO 205 colon = system: COLO 205 colon
DU-145 prostate = system: DU-145 prostate
K-562 leukemia = system: K-562 leukemia
MALME-3M melanoma = system: MALME-3M melanoma
MDA-MB-231 breast = system: MDA-MB-231 breast
RXF 393 renal = system: RXF 393 renal
SF-268 CNS = system: SF-268 CNS
SF-295 CNS = system: SF-295 CNS
SF-539 CNS = system: SF-539 CNS
UACC-257 melanoma = system: UACC-257 melanoma
M14 melanoma = system: M14 melanoma
HCT-15 colon = system: HCT-15 colon

| SMILES | growth (NCI-H23 lung) | growth (NCI-H226 lung) | growth (NCI-H322M lung) | growth (HOP-62 NSCLC) | growth (NCI-H460 lung) | growth (NCI-H522 lung) | growth (A549/ATCC NSCLC) | growth (786-0 renal) | growth (COLO 205 colon) | growth (DU-145 prostate) | growth (K-562 leukemia) | growth (MALME-3M melanoma) | growth (MDA-MB-231 breast) | growth (RXF 393 renal) | growth (SF-268 CNS) | growth (SF-295 CNS) | growth (SF-539 CNS) | growth (UACC-257 melanoma) | growth (M14 melanoma) | growth (HCT-15 colon) |
| --- | --- | --- | --- | --- | --- | --- | --- | --- | --- | --- | --- | --- | --- | --- | --- | --- | --- | --- | --- | --- |
| COc1cc(Nc2ncnc(Nc3ccc4c(n3)NC(=O)C(C)(C)O4)n2)cc(OC)c1OC | 25.5% | -27.7% (active) | 4.97% (active) | 13.6% | 12.1% | -11.6% (active) | -23.1% (active) | 8.87% (active) | -2.65% (active) | 18.8% | 34.6% | 28.2% | 3.82% (active) | -86.6% (active) | -21% (active) | 19.6% | -59.3% (active) | 30.2% | 40% | 22.9% |
| O=C(CCCCC(=O)Nc1ccc2c(c1)/C(=C/c1ccc[nH]1)C(=O)N2)NO | 106% | 91.1% | 64.1% | 94.3% | 97.6% | 49.4% | 95.6% | 94.4% | 89% | 91.2% | 85% | 17.5% | 94.4% | 76.8% | 76.2% | 102% | 81.1% | 70.6% | 58.6% | 96.2% |
| CCCCOC(=O)Oc1ccc(C(=O)Oc2ccc(OCC)cc2)cc1 | 99.9% | 92.7% | 98.6% | 113% | 106% | 82.7% | 85.6% | 96.7% | 118% | 97.7% | 109% | 109% | 97.9% | 102% | 95.5% | 109% | 86.2% | 99.5% | 96.7% | 102% |
| Cc1ccc(S(=O)(=O)OCCN(CCOS(=O)(=O)c2ccc(C)cc2)c2c[nH]c(=O)[nH]c2=O)cc1 | 108% | 99.2% | 105% | 108% | 114% | 125% | 101% | 112% | 115% | 124% | 105% | 117% | 109% | 106% | 108% | 112% | 96.4% | 91.4% | 105% | 99.7% |
| CCCCC/C=C/C(=O)CCc1ccc(O)c(OC)c1 | 89.2% | 87.8% | 106% | 107% | 97.3% | 60.8% | 82.6% | 91.1% | 108% | 76.9% | 59.9% | 23% | 79.3% | 74.6% | 86.9% | 96.4% | 90.1% | 91.9% | 80.7% | 88.2% |
| O=C1/C(=C\c2ccc(Cl)cc2)CN(C(=S)Nc2ccccc2)C/C1=C\c1ccc(Cl)cc1 | -52.8% (active) | -70.1% (active) | -20.7% (active) | -55.4% (active) | -70.8% (active) | -88.2% (active) | -21.4% (active) | -86% (active) | -86.1% (active) | -73.2% (active) | 2.61% (active) | -39.9% (active) | -17.3% (active) | -88.6% (active) | -72.4% (active) | -53.3% (active) | -94.4% (active) | -55.4% (active) | -65.3% (active) | -34.7% (active) |
| Clc1cc2c(c(CSc3nc4ccccc4n4cccc34)c1)OCOC2 | 77.9% | 134% | 83.2% | 88.2% | 66.6% | 59.8% | 29.9% | 93.4% | 84.1% | 106% | 74.4% | 88.2% | 65.8% | 34.2% | 85.4% | 79.5% | 67.2% | 61.3% | 87.5% | 71.4% |
| C/C(=N\Nc1nc2ccccc2s1)c1ccncn1 | 42.3% | 41.9% | 46.2% | 41.3% | 23.2% | 4.38% (active) | 50.6% | 38.3% | 7.12% (active) | 28.3% | 0.401% (active) | 43.2% | 31.3% | 9.64% (active) | 45.5% | 39.3% | 40.8% | 55.6% | 34.9% | 18.6% |
| COc1ccc(-c2cc(-c3cccc(NS(C)(=O)=O)c3)nc(N)c2C#N)cc1 | 37.7% | 62.8% | 44.4% | 52.3% | 4.64% (active) | -4.96% (active) | 33.6% | 42.9% | -27% (active) | 5.82% (active) | 14.3% | 2.95% (active) | 30.4% | 16.3% | 29.9% | 0.458% (active) | 5.27% (active) | 79.1% | 6.36% (active) | 30.5% |
| Fc1cc(C(F)(F)F)ccc1-c1cncnc1NC1CCCCCC1 | 92.6% | 82.6% | 104% | 93.1% | 102% | 91.3% | 85.4% | 97.9% | 105% | 101% | 91.3% | 118% | 91% | 88.5% | 115% | 94.5% | 94.8% | 93.9% | 105% | 95.6% |
| COc1cc(NC(=O)CCSc2nc3ccc(C)cc3c(=O)n2Cc2ccccc2)cc(OC)c1OC | 108% | 27.4% | 71.9% | 9.27% (active) | 48.3% | 65.2% | 42.6% | 72.6% | 112% | 83.6% | 78% | 33.8% | 52.5% | 36.4% | 40.4% | 59.4% | 33.5% | 57.1% | 87.4% | 76.5% |
| CCOC(=O)c1ccoc1 | 103% | 101% | 85.1% | 97.8% | 101% | 91.1% | 96.9% | 99.1% | 101% | 109% | 93.8% | 100% | 128% | 110% | 108% | 108% | 95.6% | 80.3% | 106% | 97% |
| N=C(N)c1ccc(-c2ccc(-c3cccs3)o2)cc1 | 85.1% | 67.5% | 12.8% | 64.7% | 0.151% (active) | 61.9% | 45.4% | 62.3% | -97.4% (active) | 57.9% | -13.1% (active) | -72.4% (active) | 0.444% (active) | 39% | 61.6% | -52.3% (active) | 77.9% | -47.3% (active) | -27.4% (active) | -10.2% (active) |
| CC(=O)[C@H]1CC[C@H]2[C@@H]3CCC4=CC(=O)C=C[C@]4(C)[C@H]3CC[C@]12C | 90% | 88.4% | 97% | 100% | 96.1% | 81.4% | 94.4% | 99.8% | 119% | 108% | 76.6% | 89.3% | 100% | 125% | 102% | 92.5% | 87.9% | 87.8% | 107% | 106% |
| O=C1/C(=C\c2ccc(F)cc2)CN(C(=O)c2ccc([N+](=O)[O-])cc2)C/C1=C\c1ccc(F)cc1 | 49.3% | 38.2% | 76.3% | 32.9% | 68.4% | 46.9% | 52.9% | 20.3% | 38.8% | 25.5% | 1.96% (active) | 40.5% | 0.131% (active) | -2.85% (active) | 29.2% | 10.4% | 58% | 67% | 2.02% (active) | 7.31% (active) |
